In the supplement of paper PMC10338343:
± gives the standard deviation.

system: MILI (PIWIL2) piRISC loaded with L1MC piRNA (26 nt); assay: pre-steady-state target cleavage rate (min^-1); guide: L1MC piRNA 5'p-UAACUAAAUACUAUGCAAGCUGUAGG; MIWI and MILI are mouse PIWI proteins and EfPiwi is from a freshwater sponge; tags in brackets are library labels; higher = faster piRNA-guided slicing of the target; conditions: auxiliary factor: 500 nM mouse GTSF1
Outline: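 In Cleave-'n-Seq, a transcribed, DNA-blocked target RNA library (0.1 nM) was combined with 1 nM active affinity-purified piRISC bearing one synthetic guide, with or without 500 nM GTSF1 partner protein. Reactions ran in HEPES–potassium acetate buffer at 33 °C for 0–8 or 0–960 min. Uncleaved targets were sequenced and normalised to depth and to weakly complementary targets, three trials were pooled, and k3 was capped at 0.0001 min^-1. The pre-steady-state cleavage rate was obtained by fitting a burst-and-steady-state model.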

Sequence | pre-steady-state target cleavage rate
UCCUGGAACAGCUUGCUAAGUAUUUACAAA | 0.0164 ± 0.0066
UCCUGGAACAGCUAGCAUACUAUUUAGUUA | 0.0692 ± 0.011
UCCUGGAUCAGCUUGCAUAGUAUUUACUAA | 0.0285 ± 0.011
UCCUGGAUGUCCUUGCAUUGUAUUUUGUUA | 0.0388 ± 0.013
UCCUCCUACAGCUUGCAUAGAUAUUAGUAA | 0.015 ± 0.007
UCCUGGUACAGCUUGCAUCAGUAUUUAGUUA | 0.0101 ± 0.0042
UCCUGGAUGUCGAACGUAUGUAUUUUGUAA | < 0.0001
UCCUGGAUCAGCUUGCAAUCUAUUUAGUAA | 0.0108 ± 0.0043
UCCUGCUACAGCUUGCAAAGUAUUUUCAAA | 0.0624 ± 0.02
UCCUGGAUCAGCAUGCAUAGAAUUUAGUUA | 0.0386 ± 0.0077
UCCUGGAUGUCGAAGCAUAGUAUUUAGUGUA | 0.035 ± 0.012
UCCUCCUACAGCUUGCAUAGUAUAAUCAAA | 0.122 ± 0.029
UCCUGGUACAGCUUGCAUAGUAAUUAGUAA | 0.212 ± 0.037
UCCUGGAUGUCGUAGCAUAGUAUUUAGUAA | 0.0538 ± 0.01
UCCUGGAUGAGCAUGCAUAGAAUUUAGUUA | 0.0184 ± 0.008
UCCUCCUACACCUUGCAUAGUAUUUACAAA | 0.127 ± 0.032
UCCUCCUACACGUUGCAUAGUAUUUUCAAA | 0.0568 ± 0.017

Sequence | pre-steady-state target cleavage rate
UCCUGGAUGUCGUUGCAUAGUAUAUUGUUA | 0.0458 ± 0.017
UCCUCGUACAGCUUGCAUAGUAUUUACAAA | 0.105 ± 0.025
UCCUGGAUGUCGAUGCAAAGUAUUAAGUUA | 0.00433 ± 0.0038
UCCUGGAUGUCCUUGCAUAGUAUUAUCAAA [g7:g19:cont:t1A] | 0.0222 ± 0.0094
UCCUGGAUGAGCUUGCAUUAGUAUUUAGUUA | 0.00494 ± 0.0045
UCCUGCUACAGCUUGCAUUGUAUUUUCAAA | 0.0201 ± 0.0084
UCCUGGAUGUCGAAGCAUAGUAUUCAGUUA | 0.00908 ± 0.0042
UCCUGGAACAGCUUGCAUAGUAUAAAGUAA | 0.249 ± 0.063
UCCUGGUACUGCUUGCAUAGUAUUUACUUA | 0.0201 ± 0.0085
UCCUGGAUGUCGUUGCAUAGUAUUUAAUUA | 0.0359 ± 0.013
UCCUGGAUGUCCUUGCUUAGUAUUAAGUUA | 0.0115 ± 0.0047
UCCUGGAUCAGCUUGCAUUGUAUUUUCAAA | 0.00931 ± 0.0046
UCCUGGAUGUCGAACGUUAGUUUUUAGAUA | < 0.0001
UCCUGGUACAGCAUGCAUAGUAUUUUCAAA | 0.0847 ± 0.026
UCCUGGAUGUCGUUCAUAGUAUUUAGUUA | 0.013 ± 0.0035
UCCUGCUACAGCUUGCAAUGUAUUUAGUAA | 0.124 ± 0.023
UCCUGGAACAGCUUGCAUAGUAAAAAGAAA | 0.0185 ± 0.0077
